{"source": "PubChem BioAssay AID1851", "about": "(National Center for Advancing Translational Sciences (NCATS), 2009)", "note": "The campaign covered roughly 16,000 compounds. About 5,800 (36%) were called active. Another 23% or so got no clear call; they are omitted. Calls come from the whole dose curve; as a rule, active = well fitted curve in the direction sought with a large enough effect; inconclusive = small, poorly fitted or top-dose-only effect, or effect the other way; inactive = no such curve, though single readings can be large or run the other way. The list shows a part of the results. % is set by controls: 0 for no effect and ±100 for the full control effect."}
{"target": "Cytochrome P450 2C19 (Homo sapiens) (UniProt P33261)", "sequence (P33261 whole entry, looked up)": "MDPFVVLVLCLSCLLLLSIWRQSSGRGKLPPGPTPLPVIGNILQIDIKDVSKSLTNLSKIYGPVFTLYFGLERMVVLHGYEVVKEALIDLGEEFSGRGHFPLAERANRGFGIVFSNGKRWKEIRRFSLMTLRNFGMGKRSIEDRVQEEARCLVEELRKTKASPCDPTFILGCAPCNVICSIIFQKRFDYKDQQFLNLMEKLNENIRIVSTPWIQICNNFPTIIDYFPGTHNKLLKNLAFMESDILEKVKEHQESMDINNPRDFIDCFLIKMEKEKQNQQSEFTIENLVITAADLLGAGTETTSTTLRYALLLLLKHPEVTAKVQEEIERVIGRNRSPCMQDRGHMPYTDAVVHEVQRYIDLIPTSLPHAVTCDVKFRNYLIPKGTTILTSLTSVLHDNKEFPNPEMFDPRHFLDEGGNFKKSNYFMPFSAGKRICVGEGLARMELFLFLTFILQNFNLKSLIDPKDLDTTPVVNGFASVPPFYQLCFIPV", "test": "Cytochrome panel assay with activity outcomes", "details": "recombinant CYP, pro-luciferin dealkylation, luminescence, p450-cyp2c19; series mostly up to 57.1 µM; activity, negative = inhibition: at the top concentration"}
{"compound": "Cc1cccc2c1Oc1ccccc1[C@@H]2NC(=O)c1ccc([N+](=O)[O-])cc1", "activity, negative = inhibition": "-12.7% [at 11.4 µM] (inactive)"}
{"compound": "COCCn1c(=O)c(-c2ccc(OC)cc2)nc2cnc(Nc3cccc(OC)c3)nc21", "activity, negative = inhibition": "-22.3% (inactive)"}
{"compound": "O=C(O)c1ccc(C(=O)c2ccccc2C(=O)O)cc1C(=O)O", "activity, negative = inhibition": "-5.18% [at 11.4 µM] (inactive)"}
{"compound": "C/C(=C\\C(=O)c1ccc(Cl)cc1)NCc1ccc2c(c1)OCO2", "AC50": "2.51 µM (active)"}
{"compound": "CNC(=S)N1CCN(c2cccc(OC)c2)CC1", "AC50": "7.08 µM (active)"}
{"compound": "O=C(O)c1ccc(SSc2ccc(C(=O)O)cn2)nc1", "AC50": "2.51 µM (active)"}
{"compound": "Cn1c(SCc2nc3ccccc3n2CCO)nc2ccccc21", "AC50": "6.31 µM (active)"}
{"compound": "Cn1cc(-c2nc3cnc(N4CCNCC4)nc3n(-c3ccccc3)c2=O)c2ccccc21", "activity, negative = inhibition": "-41.6% (inactive)"}
{"compound": "O=C(O)CC(c1ccccc1)n1cnnn1", "note": "(stereo not given)", "AC50": "inactive"}
{"compound": "O=C(Nc1ccccc1)N1CCC2(CC1)CCN(S(=O)(=O)c1ccccc1)CC2", "AC50": "15.8 µM (active)"}
{"compound": "C=N[C@H](C(=O)N[C@@H]1C(=O)N2[C@@H]1SC(C)(C)[C@@H]2C(=O)O)c1ccccc1", "activity, negative = inhibition": "-3.23% [at 25.6 µM] (inactive)"}
{"compound": "Cc1ccc(-c2csc(N/N=C/c3ccco3)n2)cc1", "AC50": "7.94 µM (active)"}
{"compound": "O=C(CCS(=O)(=O)c1cccc2nsnc12)NC1CCCCC1", "AC50": "11.2 µM (active)"}
{"compound": "Cc1cc2ccccn2c1C(=O)c1nc(N2CCOCC2)ncc1Cl", "AC50": "7.94 µM (active)"}
{"compound": "COc1cccc(Nc2ncc3nc(-c4ccccc4)c(=O)n(C)c3n2)c1", "activity, negative = inhibition": "-4.11% (inactive)"}
{"compound": "COc1ccccc1S(=O)(=O)Nc1ccc(-c2nnc3n2CCCCC3)cc1", "activity, negative = inhibition": "-33% (inactive)"}
{"compound": "COC(=O)Nc1ccc2[nH]cc(CCNC(C)=O)c2c1", "activity, negative = inhibition": "-26.7% (inactive)"}
{"compound": "O=C(O)c1ccccc1-c1ccccc1C(=O)Nc1ccc2c(c1)[nH]c(=O)c1ccccc12", "activity, negative = inhibition": "-24.7% [at 11.4 µM] (inactive)"}
{"compound": "COc1ccc2c(c1)nc(SCC(=O)c1ccc(Br)s1)n2C", "AC50": "0.398 µM (active)"}
{"compound": "C=CCSc1nc2c(sc3nc(C)cc(C)c32)c(=O)[nH]1", "AC50": "6.31 µM (active)"}
{"compound": "NCc1ccccc1CC(=O)N[C@@H]1C(=O)N2C(C(=O)O)=C(CSc3nnnn3CC(=O)O)CS[C@@H]12", "activity, negative = inhibition": "13.7% [at 25.6 µM] (inactive)"}
{"compound": "COc1ccccc1NC(=O)[C@H](COCc1ccccc1)NC(=O)OC(C)(C)C", "AC50": "3.55 µM (active)"}
{"compound": "COc1ccccc1-c1nnc(SCc2nc3ccccc3s2)n1C", "AC50": "2.24 µM (active)"}
{"compound": "COc1ccc(-n2c(=O)c(-c3cn(C)c4ccccc34)nc3cnc(N4CCNCC4)nc32)cc1", "activity, negative = inhibition": "-40.5% (inactive)"}
{"compound": "CCCCCCCCCCCCCCCCCCc1ccc(C(=O)/C=C\\C(=O)O)cc1", "activity, negative = inhibition": "-4.95% (inactive)"}
{"compound": "CN(C)C(=O)c1ccc(-c2nc(Nc3ccccc3)c3ccccc3n2)cc1", "AC50": "15.8 µM (active)"}
{"compound": "O=S(=O)(c1ccccc1)N1CCC2(CCN(Cc3nccs3)CC2)CC1", "activity, negative = inhibition": "-13.1% (inactive)"}
{"compound": "Cc1cnc(C(=O)OCC(=O)NC(C)C)cn1", "activity, negative = inhibition": "-27% (inactive)"}
{"compound": "COc1ccccc1NCc1nnc(SCC(=O)N/N=C/c2ccco2)n1-c1ccc(Cl)cc1Cl", "AC50": "4.47 µM (active)"}
{"compound": "c1ccc(CCN2CCN=C2Cc2ccccc2)cc1", "activity, negative = inhibition": "7.77% [at 11.4 µM] (inactive)"}
{"compound": "CCCC[C@@H]1C[C@H]1C(NC(=O)c1ccco1)c1ccccc1", "note": "(stereo not given in full)", "AC50": "1.26 µM (active)"}
{"compound": "CC(=O)N=c1sc(S(N)(=O)=O)nn1C", "activity, negative = inhibition": "-1.35% [at 25.6 µM] (inactive)"}
{"compound": "CC(=O)NCCc1ccc(O)c(O)c1", "activity, negative = inhibition": "-0.0511% (inactive)"}
{"compound": "Cn1ccnc1C[C@@](C)(O)c1ccccc1", "activity, negative = inhibition": "-6.82% [at 11.4 µM] (inactive)"}
{"compound": "COc1ccccc1C(c1nnnn1C(C)(C)C)N1CCN(Cc2ccncc2)CC1", "note": "(stereo not given)", "AC50": "2.24 µM (active)"}
{"compound": "CCCC(=O)Nc1cccc(Oc2nc(C)cc(C)c2C#N)c1", "AC50": "17.8 µM (active)"}
{"compound": "Cc1cccc(CNc2ncncc2-c2ccc3c(c2)OCO3)c1", "AC50": "0.501 µM (active)"}
{"compound": "CCOC(=O)n1ccn(C)c1=S", "activity, negative = inhibition": "10.6% [at 25.6 µM] (inactive)"}
{"compound": "O=C(Nc1ccccc1N1CCOCC1)c1ccccc1[N+](=O)[O-]", "activity, negative = inhibition": "-26.2% (inactive)"}
{"compound": "Cc1c(OC(=O)c2ccc([N+](=O)[O-])cc2)c2c(c[n+]1C)COC(C)(C)OC2", "activity, negative = inhibition": "20.4% (inactive)"}
{"compound": "Cc1ccc(NC(=O)CSc2nnc(-c3ccncc3)o2)cc1", "activity, negative = inhibition": "-29.9% (inactive)"}
{"compound": "C=CCN=C1CC(C)(C)CC(=O)/C1=C(\\O)c1ccccc1", "AC50": "25.1 µM (active)"}
{"compound": "COc1ccccc1OCCn1cc(C(=O)c2ccco2)c2ccccc21", "AC50": "1 µM (active)"}
{"compound": "CC(=O)OC[C@@H]1O[C@H](CCO/N=C(\\C)CCN2CCCc3nc(C)c(C)cc32)C=C[C@@H]1OC(C)=O", "activity, negative = inhibition": "38.8% [at 11.4 µM] (inactive)"}
{"compound": "CCOc1ccccc1NC(=O)C(=O)NCC1CCCN1CC", "note": "(stereo not given)", "activity, negative = inhibition": "-28.1% (inactive)"}
{"compound": "COc1ccc(C(=O)N2CCC[C@@]3(CCN(C(=O)Nc4ccccc4)C3)C2)cc1", "activity, negative = inhibition": "-24.3% (inactive)"}
{"compound": "CCOC(=O)NC(=O)CSc1nc2ccc(OCC)cc2[nH]1", "AC50": "14.1 µM (active)"}
{"compound": "CCOC(=O)N/N=C1/C[C@@H](O)[C@@H](O)[C@@H]2[C@@H]3C(=O)N(Cc4ccc5c(c4)OCO5)C(=O)[C@H]3CC[C@H]12", "activity, negative = inhibition": "-2.19% [at 11.4 µM] (inactive)"}
{"compound": "COc1cccc(C2C3(C#N)C(N)=NC(OC)(OC)C23C#N)c1", "note": "(stereo not given)", "AC50": "4.47 µM (active)"}
{"compound": "CCN(CC)CCCCCCCCOC(=O)c1cc(OC)c(OC)c(OC)c1", "activity, negative = inhibition": "-15.4% (inactive)"}
{"compound": "C=CCn1c(SCc2ccc3c(c2)OCO3)nc2scc(-c3ccco3)c2c1=O", "AC50": "1.41 µM (active)"}
{"compound": "CN1CCN(c2ncc3nc(-c4cn(C)c5ccccc45)c(=O)n(C)c3n2)CC1", "activity, negative = inhibition": "-41.2% (inactive)"}
{"compound": "Cn1cc(-c2nc3cnc(Oc4ccccc4)nc3n(C3CC3)c2=O)c2ccccc21", "activity, negative = inhibition": "-13.9% (inactive)"}
{"compound": "N#Cc1ccc(CN2CC[C@@]3(CCCN(C(=O)c4cc(C(F)(F)F)cc(C(F)(F)F)c4)C3)C2)cc1", "activity, negative = inhibition": "-26.1% (inactive)"}
{"compound": "COc1ccccc1C(=O)N1CCN(c2ccccn2)CC1", "AC50": "7.08 µM (active)"}
{"compound": "CN1CCCN([C@@H](c2ccccc2)c2ccc(Cl)cc2)CC1", "activity, negative = inhibition": "-31% [at 25.6 µM] (inactive)"}
{"compound": "Cc1c(-c2c(C#N)c(N)nc3c2CCCCCC3)cnn1C", "AC50": "14.1 µM (active)"}
{"compound": "Cc1nc2cnc(N3CCN(C)CC3)nc2n(C)c1=O", "AC50": "inactive"}
{"compound": "Cc1ccccc1C(=O)Nc1ccc(N2CCOCC2)nc1", "activity, negative = inhibition": "-14.6% (inactive)"}
{"compound": "O=C1Nc2ccccc2C(O)(C(=O)NCc2ccc3c(c2)OCO3)N1c1ccc(Cl)c(Cl)c1", "note": "(stereo not given)", "activity, negative = inhibition": "-26.2% (inactive)"}
{"compound": "Clc1ccc(-c2ccnc(Oc3cc(Cl)ccc3Cl)n2)cc1", "AC50": "0.316 µM (active)"}
{"compound": "O=C(Cn1nnc(-c2ccccc2)n1)OCc1ccccc1", "AC50": "3.98 µM (active)"}
{"compound": "O=C1CN(C(=O)c2ccc(Br)o2)C(c2ccc(F)cc2)c2cc(Cl)ccc2N1", "note": "(stereo not given)", "AC50": "7.94 µM (active)"}
{"compound": "COc1ccc(/C=C/C(=O)NCc2cn(C)nc2C)cc1COc1ccc(Br)cc1", "AC50": "3.98 µM (active)"}
{"compound": "Cc1ccccc1NC(=O)/C(=C/c1ccccc1)c1ccccc1", "AC50": "10 µM (active)"}
